# Only some compounds are listed: those with a hit (about 12% of all), similar ones and a draw of the others.
# BAZ2B block: qHTS Assay for Inhibitors of BAZ2B; Bromodomain adjacent to zinc finger domain protein 2B (Homo sapiens), Q9UIF8; AlphaScreen BAZ2B-H3K14Ac peptide displacement; Potency, µM (top dose mostly 114 µM), hits mostly inhibitors; 360,000 tested, 4.4% active; AID 504333, 2011; also: nearly all actives have a fitted effect of over 60% in size
# Target sequence (Q9UIF8 whole entry, looked up, the tested form may be a part): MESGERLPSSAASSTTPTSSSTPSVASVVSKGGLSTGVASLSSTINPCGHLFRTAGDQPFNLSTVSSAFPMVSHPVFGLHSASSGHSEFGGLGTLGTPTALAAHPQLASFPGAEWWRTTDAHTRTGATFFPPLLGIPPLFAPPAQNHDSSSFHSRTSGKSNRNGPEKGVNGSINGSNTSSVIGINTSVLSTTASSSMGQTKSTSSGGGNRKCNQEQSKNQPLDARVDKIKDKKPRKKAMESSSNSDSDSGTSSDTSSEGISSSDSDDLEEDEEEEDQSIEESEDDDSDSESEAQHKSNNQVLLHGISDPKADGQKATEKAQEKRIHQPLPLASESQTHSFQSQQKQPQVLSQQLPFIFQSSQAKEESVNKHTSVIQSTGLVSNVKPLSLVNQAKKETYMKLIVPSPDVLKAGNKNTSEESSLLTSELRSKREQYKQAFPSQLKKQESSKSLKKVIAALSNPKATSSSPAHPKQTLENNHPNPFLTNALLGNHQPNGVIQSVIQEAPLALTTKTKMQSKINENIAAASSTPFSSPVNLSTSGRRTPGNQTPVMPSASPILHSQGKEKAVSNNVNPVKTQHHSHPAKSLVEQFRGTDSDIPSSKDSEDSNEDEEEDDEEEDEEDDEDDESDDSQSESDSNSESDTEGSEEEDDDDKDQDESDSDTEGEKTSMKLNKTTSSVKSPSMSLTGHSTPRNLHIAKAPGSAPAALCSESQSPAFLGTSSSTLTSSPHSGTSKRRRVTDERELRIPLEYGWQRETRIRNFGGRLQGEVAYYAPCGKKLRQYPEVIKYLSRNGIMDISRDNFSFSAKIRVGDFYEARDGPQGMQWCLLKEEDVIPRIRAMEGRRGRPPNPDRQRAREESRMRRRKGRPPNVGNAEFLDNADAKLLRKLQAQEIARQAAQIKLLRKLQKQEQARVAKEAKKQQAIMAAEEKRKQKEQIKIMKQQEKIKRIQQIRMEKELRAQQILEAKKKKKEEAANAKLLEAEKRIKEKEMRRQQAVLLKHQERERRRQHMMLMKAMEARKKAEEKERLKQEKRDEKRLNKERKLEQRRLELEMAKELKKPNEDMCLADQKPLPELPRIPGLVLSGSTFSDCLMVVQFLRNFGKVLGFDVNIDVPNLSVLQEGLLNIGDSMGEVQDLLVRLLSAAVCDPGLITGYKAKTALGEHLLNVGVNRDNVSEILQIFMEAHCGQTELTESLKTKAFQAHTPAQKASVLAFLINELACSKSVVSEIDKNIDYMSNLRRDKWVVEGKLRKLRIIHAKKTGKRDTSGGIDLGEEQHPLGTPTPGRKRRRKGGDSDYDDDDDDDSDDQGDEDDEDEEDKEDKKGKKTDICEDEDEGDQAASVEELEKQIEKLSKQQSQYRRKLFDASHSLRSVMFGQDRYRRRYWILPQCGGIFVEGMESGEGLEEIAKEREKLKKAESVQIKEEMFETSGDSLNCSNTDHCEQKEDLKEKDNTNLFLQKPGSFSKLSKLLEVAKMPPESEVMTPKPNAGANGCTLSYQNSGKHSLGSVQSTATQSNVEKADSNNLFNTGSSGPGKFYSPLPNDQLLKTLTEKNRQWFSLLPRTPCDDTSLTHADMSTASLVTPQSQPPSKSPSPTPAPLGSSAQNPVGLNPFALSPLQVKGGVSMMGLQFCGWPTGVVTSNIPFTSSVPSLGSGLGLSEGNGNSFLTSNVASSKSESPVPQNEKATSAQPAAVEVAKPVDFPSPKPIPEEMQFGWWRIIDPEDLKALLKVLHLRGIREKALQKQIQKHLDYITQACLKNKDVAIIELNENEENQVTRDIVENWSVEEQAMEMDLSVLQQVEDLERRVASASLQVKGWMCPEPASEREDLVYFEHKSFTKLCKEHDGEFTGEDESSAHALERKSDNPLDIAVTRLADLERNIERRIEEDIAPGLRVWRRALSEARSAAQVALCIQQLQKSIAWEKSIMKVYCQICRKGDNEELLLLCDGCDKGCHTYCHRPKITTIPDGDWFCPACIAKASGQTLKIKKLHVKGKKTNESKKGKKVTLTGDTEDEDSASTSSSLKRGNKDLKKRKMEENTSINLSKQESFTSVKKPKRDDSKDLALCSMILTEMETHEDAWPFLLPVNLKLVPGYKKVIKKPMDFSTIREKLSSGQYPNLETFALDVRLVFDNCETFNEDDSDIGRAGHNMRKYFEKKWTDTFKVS
#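 Complex of BAZ2B and biotin-H3K14Ac (50 nM apiece) forms over 30 min at RT, then faces library compounds up to 110 uM for another 30 min; AlphaScreen beads added, 20 min dark incubation, luminescence read.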
# G9a inh: qHTS Assay for Inhibitors of Histone Lysine Methyltransferase G9a; Potency, µM (doses to about 102 µM), hits mostly inhibitors; G9a H3K9 monomethylation, AlphaScreen, 2 h; AID 504332, 2011; 350,000 tested, 8.8% active; also: nearly all actives have a fitted effect of over 75% in size
#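 Signal arises when biotinylated H3K9 peptide, once monomethylated, bridges streptavidin donor and antibody-captured acceptor beads. Enzyme at 20 nM was preincubated 15 min with test compounds; peptide 500 nM and SAM 20 uM then reacted for 2 h.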
# L3MBTL1 block: qHTS Assay for the Inhibitors of L3MBTL1; Lethal(3)malignant brain tumor-like protein 1 (Homo sapiens), Q9Y468; AlphaScreen L3MBTL1–H3K9me1 peptide binding; Potency, µM (top dose mostly 57.1 µM), usual class: inhibitors; 230,000 tested, 0.66% active; also: nearly all actives have a fitted effect of over 60% in size
#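 First, the protein-peptide complex forms for 30 min at room temperature (L3MBTL1 50 nM, biotinylated H3K9me1 peptide 75 nM). Next, compounds are pin-transferred and incubated 30 min. Finally, AlphaScreen beads are added and read after 30 min.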
# JMJD2A Tudor: qHTS Assay for Inhibitors of JMJD2A-Tudor Domain. AID 504339, 2011. Lysine-specific demethylase 4A (Homo sapiens), O75164. 390,000 tested, 4.4% active. Potency, µM (highest dose often 114 µM), hits mostly inhibitors. AlphaScreen JMJD2A-Tudor / H3K4me3 peptide binding; also: nearly all actives have a fitted effect of over 50% in size
# HP1b binding inh: HTS for Inhibitors of HP1-beta Chromodomain Interactions with Methylated Histone Tails; Chromobox protein homolog 1 (Homo sapiens), P83916; AlphaScreen HP1-beta / biotin-H3K9me3 peptide binding; Potency, µM (top dose mostly 114 µM), hits mostly inhibitors; 390,000 tested, 0.56% active; also: nearly all actives have a fitted effect of over 70% in size
#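 HP1-beta protein (50 nM final) preincubated 30 min at room temperature with biotinylated H3(1-18)K9me3 peptide (50 nM) in PBS pH 7.4, 0.01% Tween-20, then compound added for 30 min. AlphaScreen streptavidin donor/nickel chelate acceptor beads (10 ug/mL final), 30 min dark, luminescence read.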
# Sfp inh: qHTS Assay for Inhibitors of Bacillus subtilis Sfp phosphopantetheinyl transferase (PPTase) | Biochemical Sfp PPTase activity, qHTS | 310,000 tested, 3.5% active | Potency, µM, most hits filed as inhibitors;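 also: the enzyme is Sfp with the accession as filed and its product quenches rhodamine fluorescence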
#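 After 15 min at room temperature with compound, 15 nM Sfp received 5 uM rhodamine-CoA plus 12.5 uM BHQ-2-ybbR (50 mM Hepes pH 7.6, 10 mM MgCl2). Rate came from the fluorescence difference over 30 min, ex 525/em 598 nm.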
# Hits are given with their value; - = inactive; ? = inconclusive; . = not tested or not shown; [ ] = remark or other dose. Calls follow the shape of the dose curve; as a rule, active = well fitted curve in the direction sought with a large enough effect; inconclusive = small, poorly fitted or top-dose-only effect, or another doubt; inactive = no such curve, though single readings can be large; an effect the other way counts as inactive or inconclusive.
SMILES,BAZ2B block,G9a inh,L3MBTL1 block,JMJD2A Tudor,HP1b binding inh,Sfp inh
CCc1nc2ccc(C(=O)NCc3ccco3)cc2nc1CC,-,-[12.7 µM],.,-,-,35µM
CCn1c2ccccc2c2cc(/C=N/n3c(-c4cc(C)[nH]n4)n[nH]c3=S)ccc21,-,2.5µM,-,?,-,-
CCOC(=O)CS(=O)(=O)c1nc(-c2ccccc2)cc(C(F)(F)F)n1,-,35.5µM,-,-,-,50.1µM
C#CCOCCOCCOCCNc1nc(N2CCN(C(=O)Cn3cc(CC(C)O)nn3)CC2)nc(N2CCN(C(=O)Cn3cc(CC(C)O)nn3)CC2)n1 (stereo not drawn),-,?,-,-,-,-
CCOC(=O)C1CCCN(S(=O)(=O)c2cc3c4c(c2)CCN4C(=O)CC3)C1 (stereo not drawn),-,?,-,-,-,.
CCOc1ccccc1NS(=O)(=O)c1c(-c2ccc(C)cc2)csc1C(=O)OC,-,-,.,-,-,.
O=C(CSc1ncnc2c1nnn2Cc1ccccc1)NC1CCCC1,-,-,-,-,-,-
CCCN(CCC)S(=O)(=O)c1ccc(C(=O)NCc2n[nH]c(=S)n2-c2ccc(Cl)c(Cl)c2)cc1,?,17.8µM,-,?,-,-
CCCCCC/C=N/Nc1nnc(Cc2ccc(OC)c(OC)c2)c(=O)[nH]1,7.1µM,-,.,0.89µM,-,-
COc1cc(Cl)c(C)cc1NC(=O)c1cc2c(=O)oc3ccccc3c2s1,-,-,.,-,-,.
Cc1noc(C)c1C(=O)N1CCC[C@@]2(CCN(Cc3nccs3)C2)C1,.,-[12.7 µM],.,.,.,-
COc1cccc(C(=O)OCCCN(C)C)c1,-,-,-,-,-,-
CC(C)N(C(=O)[C@H]1C[C@H](CC(=O)NCCC2=CCCCC2)C(=O)N2CCc3c([nH]c4cc(-c5ccco5)ccc34)[C@]12C)C(C)C,.,.,-,?,-,.
CC(C)(C)NC(=O)CCc1nnc(Cc2c[nH]c3ccccc23)o1,-,45µM,-,-,-,-
CCc1ccccc1NC(=O)c1ccc2c(O)c(S(=O)(=O)c3ccccc3)c(=O)[nH]c2c1,?,15.8µM,.,79.4µM,-,.
O=C(Cn1cnc2sc(-c3ccccc3)cc2c1=O)NCc1ccco1,?,13µM,?,3.2µM,8.9µM,32µM
O=C(CN1C(=O)/C(=C2/SC(=S)N(CCS(=O)(=O)O)C2=O)c2ccccc21)Nc1cccc(C(F)(F)F)c1,.,.,?,12.6µM,10µM,.
CCOC(=O)c1ccc(NC(=O)CN2C(=O)NC3(CCC(C)CC3)C2=O)cc1 (stereo not drawn),-,-,-,-,-,-
Cc1ccccc1N=Nc1c(C)[nH]n(C(N)=S)c1=O,-,?,-,?,?,-
O=C(CNC(=O)c1ccc(Cl)cc1)OC(C(=O)Nc1cc(C(F)(F)F)ccc1Cl)c1ccccc1 (stereo not drawn),.,.,.,-,.,.
COc1ccc(CCn2c(N)c(C(=O)NCc3ccco3)c3nc4ccccc4nc32)cc1OC,-,-,-,-,-,45µM
O=C1C=C(c2ccc3cc[nH]c3c2)C[C@@H](c2ccc3c(c2)OCO3)C1,50µM,-[0.501 µM],32µM,56µM,?,.
Cc1cnc(CNc2nc(-c3c(C)noc3C)nc3ccccc23)cn1,.,-[0.501 µM],.,.,.,-
Cc1ccc(Nc2nnc(SCC(=O)Nc3ncc(C(F)(F)F)cc3Cl)s2)cc1,-,7.1µM,-,-,-,-
CC(=O)c1ccc(NC(=O)c2noc3c2CCCCC3)cc1,-,56.2µM,-,-,-,-
SMILES,BAZ2B block,G9a inh,L3MBTL1 block,JMJD2A Tudor,HP1b binding inh,Sfp inh
CCOC(=O)CN1NC2(CCC(C)CC2)NC1=S (stereo not drawn),?,25µM,.,28µM,-,35µM
Cc1ccc2c(=O)c(C(=O)c3cccc(Cl)c3)cn(CC(=O)NCc3ccc(F)cc3)c2n1,-,-,.,-,-,.
COCCNC(=O)/C(C#N)=C/c1cc(Br)c(O)c(OC)c1,-,14µM,-,-,-,-
Cc1cccc(N2CC(C(=O)NCCC3=CCCCC3)CC2=O)c1C (stereo not drawn),-,-[0.501 µM],-,-,-,.
Cc1ccc(C2/C(=C(\O)c3c(C)nc4c(C)cccn34)C(=O)C(=O)N2CCN(C)C)o1 (stereo not drawn),.,.,.,-,-,.
CCCNC(=O)c1cnc2sc(N3CCCCCC3)nn2c1=O,-,-,.,-,-,.
Cc1[nH]c2ccccc2c1/C=N/Nc1ccc(F)cc1F,45µM,32µM,-,.,.,-
CCOC(=O)c1c(NC(C)=O)c2c3c(sc2n1Cc1nc(-c2ccccc2OCC)oc1C)CCCC3,-,-,.,-,-,.
CCCc1ccc(OCC(=O)Nc2scc(-c3cccs3)c2C(=O)OC)cc1,-,?,.,-,-,.
CC1=C(/C=C/C(C)=C/C=C/C(C)=C/C=C/C=C(C)/C=C/C=C(C)/C=C/C(=O)[C@]2(C)CC(O)CC2(C)C)C(C)(C)CC(O)C1 (stereo partly drawn),.,-[2.33 µM],.,.,.,-
O=C(CSc1nn(-c2ccccc2)c(=S)s1)Nn1cnnc1,-,-,-,-,-,-
C#CCOCCOCCOCCNc1nc(N2CCN(C(=O)[C@H](CCC(=O)O)n3cc([C@@H](N)[C@H](C)CC)nn3)CC2)nc(N2CCN(C(=O)[C@H](CCC(=O)O)n3cc([C@@H](N)CCSC)nn3)CC2)n1,.,.,?,50µM,-,.
O=[N+]([O-])c1cc(-c2ncccn2)c([N+](=O)[O-])s1,?,28µM,-,-,-,?
CCOC(=O)c1noc2ncnc(Nc3ccc(C)c(F)c3)c12,-,-,.,-,-,.
CCOc1ccccc1NC(=O)CCS(=O)(=O)c1ccc(Br)cc1,12.6µM,12.6µM,.,15.8µM,35.5µM,-
CC[C@@]1(O)C(=O)COc2c1cc1n(c2=O)Cc2c-1nc1cccc(C(C)C)c1c2[Si](C)(C)C,.,.,.,.,.,-
CC1CCC(=NNc2ccc(C(F)(F)F)cc2[N+](=O)[O-])CC1 (stereo not drawn),10µM,3.55µM,-,39.8µM,?,-
CCOc1ccc2[nH]c(=O)c(C(c3nnnn3C3CCCCC3)N3CCN(C)CC3)cc2c1 (stereo not drawn),-,?,.,-,-,-
CCCCCCc1c(C[C@H](N)C(=O)O)o[nH]c1=O,.,.,.,.,.,-
CC1=CC(c2ccc(Cl)cc2)n2nc(NS(=O)(=O)c3ccc(C)cc3)nc2N1 (stereo not drawn),-,32µM,.,-,-,-
N#CC1=C2N=C(N)c3ccccc3N2C2=C(C(=O)CCC2)C1c1ccc(F)cc1 (stereo not drawn),-,-,.,?,-,-
O=C1c2cccc3cccc(c23)C(=O)N1c1ccc(O)cc1,79µM,-,-,-,-,50µM
